Values joined by “and” are separate entries in the source; they are usually repeats but may differ in a detail not shown here. Equal values may be shown once. Active and inactive are the calls of the source.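 How the source made its calls, unless noted: active means inhibition at or above 50% relative to wild type and mutant plate controls; inactive means inhibition below 50%.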
How the values were obtained:
[1] = inhibitors of TNFa-induced NFkB p65 translocation, primary screen, imaging, HUVEC, MLSMR starter and 10KST1 sets (AID 438;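 active means inhibition above 20% together with a positive visual image hit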;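 further: compound added about 3h40 before a 20 min TNFalpha stimulation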;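 on inhibition: signal is the nuclear over cytoplasmic p65 intensity ratio per well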); details: HUVEC TNFa-induced p65 nuclear translocation; cell count: measured here: nuclei count (cytotoxicity indicator), at 2.08 µM; inhibition: at 2 µM, stronger effect = higher value, 0% TNFa-plus-vehicle, 100% no-TNFa wells
[2] = inhibitors of mutant huntingtin aggregation, primary screen, imaging, exon1htt(103Q)mCFP cells, high-content imaging (AID 483;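 active means visual image review flags a hit and inhibition of aggregation exceeds 20%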;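 further: compound exposure lasted 3 days before fixation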;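 on nuclei count: percent of the per-plate median nuclei count of sample wells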); details: exon1htt(103Q)mCFP cell line, aggregate imaging, at 2 µM; inhibition of aggregation: stronger effect = higher value; nuclei count: measured here: cell count, toxicity
[3] = inhibitors of E-selectin induction by TNFa, primary screen, imaging, HUVEC, immunofluorescence, MLSMR starter and 10KST1 sets (AID 487;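 active means visually confirmed hit in the image check and inhibition above 20%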;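 on inhibition: signal is fraction of cell area covered by stained E-selectin grains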;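 on nuclei count: 100% = median nuclei count of all wells on the same plate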); details: HUVEC TNFalpha-induced E-selectin immunofluorescence imaging, at 2 µM; inhibition: stronger effect = higher value; nuclei count: measured here: cell number, toxicity
[4] = DUSP6 inhibitors restoring Erk phosphorylation by chemical complementation, primary imaging in DUSP6-transfected HeLa (AID 609;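 active means compounds giving at least 50% inhibition in the cell-based MKP-3 phosphatase rescue imaging test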;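 on inhibition: phospho-Erk level distribution per well compared with pooled transfected vehicle control wells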); details: HeLa MKP-3 transfected, phospho-Erk imaging KS statistic, at 10 µM, cells stimulated with TPA for 15 min
[5] = molecular target: Dual specificity protein phosphatase 6 (Homo sapiens) (UniProt Q16828); test: as above; details: HeLa MKP-3 transfected, phospho-Erk imaging KS statistic; at 10 µM; stronger effect = higher value; cells stimulated with TPA for 15 min
[6] = molecular target: Voltage-gated potassium channel subunit beta-2 (Rattus norvegicus) (UniProt P62483); test: KvBeta enzyme negative modulators, primary screen, biochemical, NADPH fluorescence (AID 622;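 active means fluorescence slope higher than the sample average by over 3 SD, cut at about -0.22 in these data, passing the limit was not always enough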;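 further: slope of raw intensity against log time taken from 70 to 1610 s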); details: recombinant KvBeta, 4-cyanobenzaldehyde reduction, at 10 µM, stronger effect = higher value
[7] = molecular target: Voltage-gated potassium channel subunit beta-2 (Rattus norvegicus) (UniProt P62483); test: KvBeta positive modulators, primary screen, biochemical, NADPH fluorescence (AID 623;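 active means NADPH fluorescence slope more negative than the mean of all samples by about 3 SD, 99.7% confidence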;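 further: fluorescence intensity change per second fitted from 20 to 320 s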); details: Recombinant KvBeta, NADPH fluorescence decrease slope, 10 min; at 10 µM; stronger effect = lower value
[8] = molecular target: Alpha-2C adrenergic receptor (Homo sapiens) (UniProt P18825); test: modulators of alpha2C/GIRK thallium flux, primary screen, cell-based, HEK293 alpha2C/GIRK1/2 (AID 624;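 active means fluorescence slope after compound addition differing from the mean of all screened samples at 99.7% confidence, in either direction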;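 further: slope of fluorescence ratio to pre-addition baseline per second over 15 to 24 s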); details: thallium flux BTC fluorescence, at 10 µM, actives lie on both sides
[9] = inhibitors of larval lipid processing in zebrafish, primary screen, whole organism, PED6 fluorescence, gall bladder and intestine (AID 686;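 active means a full or partial loss of lipid-probe fluorescence in the fish gall bladder, intestine or both, judged by eye; inactive means no fluorescence loss, or compound toxic to the fish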;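 further: larvae 5 to 7 days old with five fish per well; signal comes from phospholipase A2 cleavage of quenched PED6 carried via bile; overnight exposure to compound and PED6 before scoring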); details: Zebrafish larvae PED6 lipid processing, fluorescence scoring; screened at 20 µM (by protocol)
[10] = inhibitors of Chlamydomonas gravitaxis, primary screen, whole organism, Chlamydomonas reinhardtii, WT vs cilia-less mutant, absorbance, 96-well (AID 463189); details: OD600 absorbance, 2 days, at 10 µM, stronger effect = higher value;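 further: 0% = wild type cc124 cells in DMSO and 100% = ciliumless bld1 mutant cells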
[11] = inhibitors of Sendai virus-induced IRF3 signaling, primary screen, TLR/RLR signaling modifier project, cell-based, Sendai virus stimulus, luciferase, 10K MLSCN set (AID 602276;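 active means inhibition at or above 50% at 10 µM; inactive means inhibition below 50%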;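 further: firefly luciferase from ISG56 promoter only with Renilla not read in this screen; 0% = Sendai virus plus DMSO and 100% = medium plus DMSO without virus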); details: HEK293 RL24 IRF3 luciferase reporter, at 10 µM, stronger effect = higher value
[12] = inhibitors of poly I:C-induced TLR3 signaling, primary screen, cell-based, poly I:C stimulus, luciferase, 10K MLSCN set (AID 602277;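 active means inhibition of the reporter signal at or above 50%; inactive means inhibition below 50%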); details: HEK293-TLR3 RL24 IRF3 luciferase reporter, at 10 µM, stronger effect = higher value
[13] = measured here: cell density z-score
[14] = measured here: nuclear c-Myc green intensity z-score
[15] = measured here: nuclear pErk red intensity z-score, stronger effect = higher value

Alpha-2C adrenergic receptor (Homo sapiens), sequence (P18825 whole entry, looked up): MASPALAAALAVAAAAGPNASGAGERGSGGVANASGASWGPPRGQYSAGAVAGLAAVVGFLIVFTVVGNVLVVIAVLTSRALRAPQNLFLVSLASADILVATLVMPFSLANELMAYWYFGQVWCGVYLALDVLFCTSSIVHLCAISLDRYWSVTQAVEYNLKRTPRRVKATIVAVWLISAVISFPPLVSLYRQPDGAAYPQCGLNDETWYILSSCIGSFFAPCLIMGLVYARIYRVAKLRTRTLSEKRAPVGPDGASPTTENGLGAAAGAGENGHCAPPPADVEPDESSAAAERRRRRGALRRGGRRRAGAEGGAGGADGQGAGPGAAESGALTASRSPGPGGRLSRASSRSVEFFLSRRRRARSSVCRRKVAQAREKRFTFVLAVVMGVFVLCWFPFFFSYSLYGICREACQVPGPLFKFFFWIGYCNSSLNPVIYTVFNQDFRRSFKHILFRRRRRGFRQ
Voltage-gated potassium channel subunit beta-2 (Rattus norvegicus), sequence (P62483 whole entry, looked up): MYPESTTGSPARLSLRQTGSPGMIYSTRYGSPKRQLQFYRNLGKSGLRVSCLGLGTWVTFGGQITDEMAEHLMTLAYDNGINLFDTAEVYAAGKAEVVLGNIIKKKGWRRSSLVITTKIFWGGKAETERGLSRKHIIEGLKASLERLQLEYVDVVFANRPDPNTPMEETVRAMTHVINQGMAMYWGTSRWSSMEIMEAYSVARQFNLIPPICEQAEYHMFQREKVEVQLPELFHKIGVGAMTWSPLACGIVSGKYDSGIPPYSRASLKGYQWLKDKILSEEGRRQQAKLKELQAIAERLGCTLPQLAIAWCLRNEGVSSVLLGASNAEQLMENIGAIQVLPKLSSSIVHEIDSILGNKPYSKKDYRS
Dual specificity protein phosphatase 6 (Homo sapiens), sequence (Q16828 whole entry, looked up): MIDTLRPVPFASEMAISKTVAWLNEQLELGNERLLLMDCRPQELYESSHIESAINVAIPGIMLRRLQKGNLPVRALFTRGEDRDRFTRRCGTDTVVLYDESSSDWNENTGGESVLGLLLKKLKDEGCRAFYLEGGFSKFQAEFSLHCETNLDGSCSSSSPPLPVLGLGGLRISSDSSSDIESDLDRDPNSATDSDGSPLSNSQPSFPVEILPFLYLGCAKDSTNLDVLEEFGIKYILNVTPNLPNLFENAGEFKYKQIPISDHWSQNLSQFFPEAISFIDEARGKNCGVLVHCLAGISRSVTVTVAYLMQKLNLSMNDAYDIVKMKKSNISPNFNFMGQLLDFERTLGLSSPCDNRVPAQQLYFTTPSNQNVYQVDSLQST

| SMILES | cell count [1] | inhibition [1] | inhibition of aggregation [2] | nuclei count [2] [%] | inhibition [3] | nuclei count [3] [%] | z-score [4, 13] | z-score [4, 14] | z-score [4, 15] | inhibition [5] | fluorescence slope [6] | NADPH fluorescence slope [7] | slope [8] | outcome [9] | inhibition [10] | inhibition [11] | inhibition [12] |
| --- | --- | --- | --- | --- | --- | --- | --- | --- | --- | --- | --- | --- | --- | --- | --- | --- | --- |
| C=CCSc1nnc2n(-c3ccccc3OC)c(=O)c3c4c(sc3n12)CCC4 | 578 | -5.9% (inactive) | 15.1% (inactive) | 59.7 | -27% (inactive) | 126 | 0.876 | -0.888 | -0.633 | 7.73% (inactive) | -0.339 (inactive) | -1.1e-06 (inactive) | 0.00538 (inactive) | inactive | 43.3% (inactive) | 1.81% (inactive) | 0.316% (inactive) |
| CC(=O)[C@H]1CC[C@H]2[C@@H]3CCC4=CC(=O)CC[C@]4(C)[C@H]3[C@H](O)C[C@]12C | 603 | -11.5% (inactive) | 8.3% (inactive) | 112 | -156% (inactive) | 135 | 1.17 | 0.758 | -0.978 | 7.39% (inactive) | -0.485 (inactive) | 4.5e-06 (inactive) | 0.00386 (inactive) | inactive | -5.96% (inactive) | -13.1% (inactive) | -16.3% (inactive) |
| O=C(O)CN(c1ccccc1)C1SC(=O)NC1=O (stereo not given) | 606 | -0.1% (inactive) | 5.9% (inactive) | 107 | -50.9% (inactive) | 140 | -0.0323 | -0.911 | 0.397 | 16.1% (inactive) | -0.506 (inactive) | -3.4e-05 (inactive) | 0.00506 (inactive) | inactive | 31.8% (inactive) | 11.9% (inactive) | 13.7% (inactive) |
| CC(C)(C)NCC(O)COc1cccc2c1C[C@H](O)[C@H](O)C2 (stereo not given in full) | 666 | 3.8% (inactive) | -15.5% (inactive) | 101 | -100% (inactive) | 118 | 0.108 | 0.144 | 1.49 | -0.828% (inactive) | -0.441 (inactive) | -2.9e-05 (inactive) | 0.00396 (inactive) | inactive | 18.1% (inactive) | 9.2% (inactive) | 32.8% (inactive) |
| CC(=O)OCC(=O)[C@H]1CC[C@H]2[C@@H]3CC=C4C[C@@H](O)CC[C@]4(C)[C@H]3CC[C@]12C | 586 | -9.5% (inactive) | 16.5% (inactive) | 99.7 | -22.1% (inactive) | 128 | 0.459 | 0.562 | -0.353 | 17.3% (inactive) | -0.45 (inactive) | -6.8e-05 (inactive) | 0.00533 (inactive) | inactive | 35% (inactive) | 9.44% (inactive) | 25.1% (inactive) |
| C[C@]12C[C@H](O)[C@H]3[C@@H](CCC4=CC(=O)CC[C@@]43C)[C@@H]1CC[C@@H]2C(=O)CO | 627 | -3.6% (inactive) | -21.5% (inactive) | 101 | -37.7% (inactive) | 102 | 0.905 | 0.0812 | -0.546 | 9.37% (inactive) | -0.526 (inactive) | -4.5e-06 (inactive) | 0.00481 (inactive) | inactive | 3.78% (inactive) and -16.2% (inactive) | 5.57% (inactive) | 32.8% (inactive) |
| CCCSc1ccc2nc(NC(=O)OC)[nH]c2c1 | 574 | 3% (inactive) | -22.3% (inactive) | 15.7 | -115% (inactive) | 123 | 0.0938 | 0.921 | 0.811 | -5.24% (inactive) | -0.486 (inactive) | -8.1e-05 (inactive) | 0.00562 (inactive) | inactive | -13.8% (inactive) | 26.9% (inactive) | -19.4% (inactive) |
| C[C@]12C=CC(=O)C=C1CC[C@@H]1[C@@H]2[C@@H](O)C[C@@]2(C)[C@H]1CC[C@]2(O)C(=O)COC(=O)CCC(=O)O | 671 | -6.3% (inactive) | 6.5% (inactive) | 85.8 | -27.3% (inactive) | 120 | 1.3 | 0.17 | -0.0671 | 19.2% (inactive) | -0.471 (inactive) | -8e-05 (inactive) | 0.00574 (inactive) | inactive | 15.8% (inactive) | 6.58% (inactive) | 46.6% (inactive) |
| NS(=O)(=O)c1cc2c(cc1C(F)(F)F)NC(Cc1ccccc1)NS2(=O)=O (stereo not given) | 519 | -2.8% (inactive) | 18.4% (inactive) | 75.3 | -18.5% (inactive) | 105 | -0.539 | -0.574 | 0.0203 | -0.493% (inactive) | -0.528 (inactive) | 7.9e-07 (inactive) | 0.00523 (inactive) | inactive | -16.5% (inactive) | 9.6% (inactive) | 2% (inactive) |
| N#CC(C(=O)Nc1ccc(Cl)c(Cl)c1)=C1Nc2ccccc2N1 | 445 | -0.2% (inactive) | 13.2% (inactive) | 98.9 | -124% (inactive) | 136 | 0.726 | 1.14 | 0.693 | -1.75% (inactive) | -0.351 (inactive) | -8.3e-07 (inactive) | 0.00591 (inactive) | inactive | -6.51% (inactive) | 12.6% (inactive) | 15.9% (inactive) |
| O=C(O)CCCc1ccccc1 | 647 | 0.8% (inactive) | -15.5% (inactive) | 106 | -27.5% (inactive) | 112 | 0.592 | -1.18 | -0.707 | 8% (inactive) | -0.549 (inactive) | -3.8e-05 (inactive) | 0.0053 (inactive) | inactive | -5.1% (inactive) | -1.93% (inactive) | 7.07% (inactive) |
| CC(Cc1ccc(O)c(O)c1)C(C)Cc1ccc(O)c(O)c1 (stereo not given) | 641 | 12.1% (inactive) | -17.2% (inactive) | 100 | -62.1% (inactive) | 127 | 0.848 | 0.39 | -0.226 | 16.8% (inactive) | -0.504 (inactive) | -8.3e-05 (inactive) | 0.00569 (inactive) | inactive | -9.23% (inactive) | 3.4% (inactive) | -2.88% (inactive) |
| CC1CNCCN1S(=O)(=O)c1cccc2cnccc12 (stereo not given) | 695 | -8.2% (inactive) | 13% (inactive) | 109 | -58.8% (inactive) | 129 | -0.528 | 0.0835 | -0.173 | 15.3% (inactive) | -0.449 (inactive) | -4.6e-05 (inactive) | 0.00348 (inactive) | inactive | 0.228% (inactive) and 8.92% (inactive) and 17.2% (inactive) | 15.5% (inactive) | 43% (inactive) |
| CCOc1nc(-c2ccncc2)nc2ccccc12 | 416 | 5.6% (inactive) | -55% (inactive) | 13.3 | -66.1% (inactive) | 116 | -2.21 | -0.624 | 0.47 | 4.25% (inactive) | -0.322 (inactive) | 3e-05 (inactive) | 0.00435 (inactive) | inactive | 39.6% (inactive) | 13.1% (inactive) | 16.5% (inactive) |
| Nc1nc2ccc(OC(F)(F)F)cc2s1 | 540 | -0.5% (inactive) | -1.7% (inactive) | 86.1 | -27.8% (inactive) | 107 | 2.05 | -1.62 | -0.877 | 36.7% (inactive) | -0.427 (inactive) | 2.4e-05 (inactive) | 0.00474 (inactive) | inactive | 4.87% (inactive) and -11.8% (inactive) | -14.6% (inactive) | -58.1% (inactive) |
| COc1cccc(OC)c1C(=O)N1CCN(S(=O)(=O)c2ccc(C)cc2)CC1 | 565 | -7.5% (inactive) | 12.9% (inactive) | 104 | -232% (inactive) | 135 | -0.228 | -1.25 | 0.112 | 5.57% (inactive) | -0.382 (inactive) | 1.3e-06 (inactive) | 0.0062 (inactive) | inactive | -1.26% (inactive) | 5.77% (inactive) | 18% (inactive) |
| CCN(CC)CCN1C(=O)C(=O)/C(=C(/O)c2ccc(OC(C)C)cc2)C1c1ccncc1 (stereo not given) | 529 | -5.6% (inactive) | 3% (inactive) | 116 | -8.2% (inactive) | 104 | -0.653 | -0.46 | -0.356 | -6.48% (inactive) | -0.356 (inactive) | 4.4e-05 (inactive) | 0.00527 (inactive) | inactive | -14% (inactive) | 8.32% (inactive) | 8.84% (inactive) |
| CC(=O)OCC(=O)[C@@]1(O)CC[C@H]2[C@@H]3CCC4=CC(=O)C=C[C@]4(C)[C@@]3(Cl)[C@@H](Cl)C[C@@]21C | 574 | -7.2% (inactive) | -27.9% (inactive) | 64.3 | -50.9% (inactive) | 118 | 0.892 | 0.179 | 0.325 | 11.3% (inactive) | -0.484 (inactive) | -5.1e-05 (inactive) | 0.00396 (inactive) | inactive | 18.7% (inactive) | 5.49% (inactive) | 38.2% (inactive) |
| CCCCC(=O)Nc1c(O)c2ccccc2[nH]c1=O | 450 | 1.5% (inactive) | -22.7% (inactive) | 104 | -155% (inactive) | 137 | -1.21 | 0.174 | 1.14 | -8.95% (inactive) | -0.491 (inactive) | -0.000197 (inactive) | 0.00511 (inactive) | inactive | -4.89% (inactive) | 2.04% (inactive) | 1.03% (inactive) |
| CC1=NN(c2ccccc2)C(=O)C1 | 619 | -5.9% (inactive) | 2.5% (inactive) | 98 | -82.4% (inactive) | 130 | 0.599 | -0.649 | 1.01 | 9.37% (inactive) | -0.432 (inactive) | 5.3e-06 (inactive) | 0.00466 (inactive) | inactive | 11.5% (inactive) | -68.4% (inactive) | 52% (active) |

Source: PubChem BioAssay
